In PubChem BioAssay (Tox21):
Results filed as inconclusive are left out. The source made the active and inactive calls. Calls follow the shape of the full dose curve.

test: qHTS assay to identify small molecule agonists of the endoplasmic reticulum stress response signaling pathway - cell viability counter screen (AID 1159517); conditions: ESRE-bla HeLa viability, CellTiter-Glo luminescence, 5 h; series mostly up to 61 µM; activity change, negative = cytotoxicity: at the top concentration; also: nearly all actives have a fitted effect of over 50% in size
Source text: U.S. Tox21 Program National Center for Advancing Translational Sciences [NCATS] NIH Chemical Genomics Center [NCGC] U.S. Environmental Protection Agency [EPA] National Institutes of Environmental Health Sciences [NIEHS] National Toxicology Program [NTP] U.S. Food and Drug Administration [FDA] Tox21 Assay Overview: Endoplasmic Reticulum (ER) plays an important role in cellular signaling, protein folding/maturation, stress response, lipid biosynthesis, calcium storage and release etc. Under stress conditions, proteins in ER misfold or unfold, and leading to the expression of ER stress responsive genes. ER stress has been associated with a variety of pathophysiological conditions such as cancer, inflammation, neurodegenerative diseases, diabetes, ischemic heart disease etc. To identify the compounds that induce ER stress response, an ER stress reporter cell line, CellSensor ESRE-bla HeLa (Life Technologies, Carlsbad, CA) containing a beta-lactamase reporter gene under control of the Endoplasmic reticulum Stress Response Element (ESRE) was used to screen Tox21 10K compound library. The cytotoxicity of the Tox21 compound library against the ESRE-bla HeLa cell line was tested in parallel by measuring cell viability using the CellTiter-Glo assay in the same wells.
Tox21 Assay Protocol Summary: ESRE-bla HeLa cells were dispensed at 1,500 cells/6 uL of assay medium per well into black wall/clear-bottom 1536-well plates using a Multidrop Combi (ThermoFisher Scientific, Waltham, MA) dispenser. After the assay plates were incubated at 37 C and 5% CO2 for an overnight, 23 nL of compounds dissolved in DMSO, positive controls or DMSO only was transferred to the assay plate by a Pintool station (Kalypsys, San Diego, CA). The assay plates were incubated at 37 C and 5% CO2 for 5 hr. One uL of LiveBLAzer B/G FRET substrate (Life Technologies) was added using a FRD (Flying Reagent Dispenser, Aurora Discovery, San Diego, CA) and the plates were incubated at room temperature for 2 hr. Fluorescence intensity (405 nm excitation, 460 nm and 530 nm emissions) was measured using an Envision plate reader (PerkinElmer, Shelton, CT). For cytotoxicity, 4 ul/well of CellTiter-Glo reagent was added into the assay plates using an FRD. After 30 min incubation at room temperature, the luminescence intensity was measured using a ViewLux plate reader (PerkinElmer).
% is scaled to controls: 0 for no effect and ±100 for the full control effect.

SMILES	activity change, negative = cytotoxicity
CCCCCOC(=O)CCCCC	-2.38% (inactive)
CC(=O)Nc1ccc(S(N)(=O)=O)cc1	-8.46% (inactive)
Brc1c(NC2=NCCN2)ccc2nccnc12	3.27% (inactive)
Nc1cc(=O)[nH]c(N)n1	9.57% (inactive)
C=CCCCCCCCCC=O	0.703% (inactive)
CCC=O	-19% [at 78.8 µM] (inactive)
CO[Si](CCCOCC1CO1)(OC)OC (stereo not given)	-17.8% (inactive)
CCCCOCCOCCOCCCC	-13.1% (inactive)
CCC(=O)OC(C)c1ccccc1 (stereo not given)	15.7% (inactive)
CC(C)(C)c1nnc(NS(=O)(=O)c2ccccc2)s1	14.2% (inactive)
OC[C@]1(O)OC[C@@H](O)[C@H](O)[C@@H]1O	5.56% (inactive)
CN(C)CCCN1c2ccccc2CCc2ccc(Cl)cc21	-12.5% (inactive)
CO[C@]12C[C@@H](COC(=O)c3cncc(Br)c3)CN(C)[C@@H]1Cc1cn(C)c3cccc2c13	-5.81% (inactive)
Cc1c(O)cccc1O	10.9% [at 78.8 µM] (inactive)
CN1C(=O)N(C)C(O)C1O (stereo not given)	-6.53% (inactive)
CCN(CC)CCOCCOC(=O)C1(c2ccccc2)CCCC1	3.1% (inactive)
NC(=O)Nc1ccccc1	-9.74% (inactive)
CCSC(=O)N(CC(C)C)CC(C)C	-1.19% (inactive)
COC(=O)c1ccc(C)cc1C1=NC(C)(C(C)C)C(=O)N1 (stereo not given)	-9.98% (inactive)
COC(=O)CCSCCC(=O)OC	6.23% (inactive)

SMILES	activity change, negative = cytotoxicity
CS(=O)(=O)O	-17.6% [at 78.8 µM] (inactive)
CN1CCN(c2cc3c(cc2F)c(=O)c(C(=O)O)cn3-c2ccc(F)cc2)CC1	11.5% (inactive)
N[C@@H](C(=O)N[C@@H]1C(=O)N2C(C(=O)O)=C(Cl)CS[C@H]12)c1ccccc1	11.8% [at 6.95 µM] (inactive)
FC1(F)C(F)(F)C(F)(F)C2(F)C(F)(F)C(F)(F)C(F)(F)C(F)(F)C2(F)C1(F)F (stereo not given)	7.47% (inactive)
O=Cc1cccc([N+](=O)[O-])c1	-29.7% (inactive)
CCCCC/C=C\CCC=O	-14.9% (inactive)
CC(C)(C)c1ccc(O)c(O)c1	8.67% [at 78.8 µM] (inactive)
N[C@H]1CN(c2c(F)cc3c(=O)c(C(=O)O)cn(C4C[C@H]4F)c3c2Cl)CC12CC2 (stereo not given in full)	-3.26% (inactive)
NC(=O)COCCN1CCN(C(c2ccccc2)c2ccc(Cl)cc2)CC1 (stereo not given)	-2.03% (inactive)
CCCN1CCCC[C@H]1C(=O)Nc1c(C)cccc1C	-8.24% (inactive)
Cc1ccc(Cl)cc1Cl	4.64% (inactive)
Cn1cc(S(C)=O)c(=O)c2ccc(F)cc21 (stereo not given)	2.98% (inactive)
NS(=O)(=O)c1cc(C(=O)O)cc(N2CCCC2)c1Oc1ccccc1	-1.69% (inactive)
O=C1OC(=O)C2CCCCC12 (stereo not given)	19.6% (inactive)
CC(C)(C)NCCNC(C)(C)C	9.54% (inactive)
NS(=O)(=O)c1cc2c(cc1Cl)NC(C1CC3C=CC1C3)NS2(=O)=O (stereo not given)	6.5% (inactive)
Cc1[nH]c(=O)c(C#N)cc1-c1ccc2nccn2c1	19.9% (inactive)
COC(C)(C)CCCC(C)CC=O (stereo not given)	1.37% (inactive)
CC(C)CCCC(C)N (stereo not given)	-9.06% (inactive)
NC(=O)c1ccc([N+](=O)[O-])cc1	-4.97% (inactive)
